Test results taken from PubChem BioAssay (NCATS).
Values joined by “and” are separate entries in the source; they are usually repeats but may differ in a detail not shown here. Equal entries are not always repeated. Inconclusive results are not listed. Where a call stands in place of a potency, no number is given. Active and inactive are the calls of the source. Unless noted, calls come from the whole dose curve; as a rule, active = well fitted curve in the direction sought with a large enough effect; inconclusive = small, poorly fitted or top-dose-only effect, or another doubt; inactive = no such curve, though single readings can be large; an effect the other way counts as inactive or inconclusive.

Columns and labels:
[1] = Cellular Toxicity (caspase-3) BJ (AID 658)
Outline: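 Luminescent aminoluciferin-substrate cleavage reports caspase 3/7 activity in normal human BJ fibroblasts after 16 hr compound exposure at 37 °C. Normalized to DMSO (basal) and 10 uM staurosporine (100%); AC50 from Hill fit of concentration-response.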

[2] = biological target: Estrogen receptor (Homo sapiens) (UniProt P03372); test: qHTS assay for small molecule antagonists of estrogen receptor alpha signaling (AID 588513; active = well fitted curve in the direction sought with a large enough effect in the signal ratio, with a control signal flat, not every such curve was filed as active; the % refers to the signal ratio)
Chain of Estrogen receptor (Homo sapiens) (P03372 whole entry, looked up): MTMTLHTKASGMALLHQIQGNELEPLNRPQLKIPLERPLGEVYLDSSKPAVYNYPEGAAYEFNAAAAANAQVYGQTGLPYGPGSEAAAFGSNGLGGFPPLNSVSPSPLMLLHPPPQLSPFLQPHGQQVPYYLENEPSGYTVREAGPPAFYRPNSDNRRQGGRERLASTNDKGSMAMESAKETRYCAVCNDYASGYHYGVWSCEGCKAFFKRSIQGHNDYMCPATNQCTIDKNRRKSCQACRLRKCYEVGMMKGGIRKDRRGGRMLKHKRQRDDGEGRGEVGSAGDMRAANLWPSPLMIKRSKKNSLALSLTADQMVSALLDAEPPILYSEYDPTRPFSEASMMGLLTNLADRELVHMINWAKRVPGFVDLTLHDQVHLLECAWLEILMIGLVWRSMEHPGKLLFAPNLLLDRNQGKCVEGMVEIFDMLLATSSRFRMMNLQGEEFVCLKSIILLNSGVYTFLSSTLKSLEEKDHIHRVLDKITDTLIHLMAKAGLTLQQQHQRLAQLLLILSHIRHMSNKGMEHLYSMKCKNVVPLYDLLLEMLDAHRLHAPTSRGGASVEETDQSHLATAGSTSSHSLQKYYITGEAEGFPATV
Outline: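 Antagonist-mode qHTS in ER-alpha-UAS-bla HEK 293 cells: compound titration, 0.5nM estradiol for 18 h, CCF4 fluorescence, Hill-derived IC50.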

[3] = biological target: Estrogen receptor (Homo sapiens) (UniProt P03372); test: qHTS assay for small molecule agonists of estrogen receptor alpha signaling (AID 588514; calls by dose curve; note: nearly all actives have a fitted effect of over 70% in size)
Outline: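 ER-alpha-UAS-bla GripTite HEK 293 cells in medium with 2% charcoal/dextran-treated FBS were treated with compound titrations at 37 C for 18 hrs; beta-lactamase reporter read by CCF4 fluorescence after 2 hrs at RT.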

[4] = biological target: Glucocorticoid receptor (Homo sapiens) (UniProt P04150); test: qHTS assay for small molecule agonists of glucocorticoid receptor signaling (AID 588532; active = well fitted curve in the direction sought with a large enough effect in the signal ratio, with a control signal flat; the % refers to the signal ratio); details: HeLa MMTV-bla, beta-lactamase ratio, agonist, 18 h; stronger effect = higher value; percent of dexamethasone control, DMSO zero
Chain of Glucocorticoid receptor (Homo sapiens) (P04150 whole entry, looked up): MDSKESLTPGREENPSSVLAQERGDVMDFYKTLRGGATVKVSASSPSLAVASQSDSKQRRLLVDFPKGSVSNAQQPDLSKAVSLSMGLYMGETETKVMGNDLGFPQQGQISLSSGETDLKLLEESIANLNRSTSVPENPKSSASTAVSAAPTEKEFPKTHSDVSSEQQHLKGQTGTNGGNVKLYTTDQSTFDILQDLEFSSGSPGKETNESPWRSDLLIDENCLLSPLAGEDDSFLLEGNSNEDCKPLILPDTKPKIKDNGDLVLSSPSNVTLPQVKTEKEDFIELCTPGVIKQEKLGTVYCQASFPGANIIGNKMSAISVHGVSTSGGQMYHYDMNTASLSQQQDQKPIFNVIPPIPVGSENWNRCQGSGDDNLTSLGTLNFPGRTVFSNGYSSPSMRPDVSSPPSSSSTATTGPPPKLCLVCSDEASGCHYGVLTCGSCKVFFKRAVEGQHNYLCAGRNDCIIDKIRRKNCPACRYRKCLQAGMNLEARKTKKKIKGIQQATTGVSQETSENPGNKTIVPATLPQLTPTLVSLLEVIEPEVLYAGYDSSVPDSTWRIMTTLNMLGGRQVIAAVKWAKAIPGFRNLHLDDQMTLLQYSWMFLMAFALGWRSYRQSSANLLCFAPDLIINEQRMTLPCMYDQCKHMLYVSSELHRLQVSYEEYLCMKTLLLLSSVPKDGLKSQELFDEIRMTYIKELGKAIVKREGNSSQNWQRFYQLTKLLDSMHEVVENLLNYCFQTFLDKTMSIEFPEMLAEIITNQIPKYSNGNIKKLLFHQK
Outline: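 Stimulation of a glucocorticoid response element-driven beta-lactamase gene was measured in HeLa cells. Responses were scaled between DMSO basal and 0.1 uM dexamethasone, then fitted for half-maximal stimulation.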

[5] = biological target: Vitamin D3 receptor (Homo sapiens) (UniProt P11473); test: qHTS assay for small molecule antagonists of vitamin D receptor signaling (AID 588541; calls by dose curve;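 note: receptor activated by calcitriol during compound treatment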)
Chain of Vitamin D3 receptor (Homo sapiens) (P11473 whole entry, looked up): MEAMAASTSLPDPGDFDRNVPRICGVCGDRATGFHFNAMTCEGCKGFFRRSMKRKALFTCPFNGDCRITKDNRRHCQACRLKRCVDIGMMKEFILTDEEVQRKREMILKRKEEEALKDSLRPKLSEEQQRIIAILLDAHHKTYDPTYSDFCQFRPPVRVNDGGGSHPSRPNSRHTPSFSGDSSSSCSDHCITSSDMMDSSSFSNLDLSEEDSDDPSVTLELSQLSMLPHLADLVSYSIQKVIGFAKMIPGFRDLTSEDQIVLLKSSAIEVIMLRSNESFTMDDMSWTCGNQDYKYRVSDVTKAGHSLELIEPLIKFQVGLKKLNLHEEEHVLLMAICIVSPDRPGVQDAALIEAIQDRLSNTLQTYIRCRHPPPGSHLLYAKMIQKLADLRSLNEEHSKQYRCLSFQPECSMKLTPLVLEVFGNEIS
Outline: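 VDR-UAS-bla HEK293T cells (2000/well, 2% charcoal-stripped FBS) were treated with titrated compounds plus 1-alpha,25-dihydroxyvitamin D3 (50 nM or 3 nM final) for 16 h at 37 C. CCF4 beta-lactamase fluorescence was read; Hill fits gave IC50.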

[6] = biological target: Voltage-gated inwardly rectifying potassium channel KCNH2 (Homo sapiens) (UniProt Q12809); test: qHTS Assay for Small Molecule Inhibitors of the Human hERG Channel Activity (AID 588834);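 note: top concentration of the series differs between compounds; lower thallium flux fluorescence means stronger hERG block; nearly all actives have a fitted effect of over 50% in size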
Chain of Voltage-gated inwardly rectifying potassium channel KCNH2 (Homo sapiens) (Q12809 whole entry, looked up): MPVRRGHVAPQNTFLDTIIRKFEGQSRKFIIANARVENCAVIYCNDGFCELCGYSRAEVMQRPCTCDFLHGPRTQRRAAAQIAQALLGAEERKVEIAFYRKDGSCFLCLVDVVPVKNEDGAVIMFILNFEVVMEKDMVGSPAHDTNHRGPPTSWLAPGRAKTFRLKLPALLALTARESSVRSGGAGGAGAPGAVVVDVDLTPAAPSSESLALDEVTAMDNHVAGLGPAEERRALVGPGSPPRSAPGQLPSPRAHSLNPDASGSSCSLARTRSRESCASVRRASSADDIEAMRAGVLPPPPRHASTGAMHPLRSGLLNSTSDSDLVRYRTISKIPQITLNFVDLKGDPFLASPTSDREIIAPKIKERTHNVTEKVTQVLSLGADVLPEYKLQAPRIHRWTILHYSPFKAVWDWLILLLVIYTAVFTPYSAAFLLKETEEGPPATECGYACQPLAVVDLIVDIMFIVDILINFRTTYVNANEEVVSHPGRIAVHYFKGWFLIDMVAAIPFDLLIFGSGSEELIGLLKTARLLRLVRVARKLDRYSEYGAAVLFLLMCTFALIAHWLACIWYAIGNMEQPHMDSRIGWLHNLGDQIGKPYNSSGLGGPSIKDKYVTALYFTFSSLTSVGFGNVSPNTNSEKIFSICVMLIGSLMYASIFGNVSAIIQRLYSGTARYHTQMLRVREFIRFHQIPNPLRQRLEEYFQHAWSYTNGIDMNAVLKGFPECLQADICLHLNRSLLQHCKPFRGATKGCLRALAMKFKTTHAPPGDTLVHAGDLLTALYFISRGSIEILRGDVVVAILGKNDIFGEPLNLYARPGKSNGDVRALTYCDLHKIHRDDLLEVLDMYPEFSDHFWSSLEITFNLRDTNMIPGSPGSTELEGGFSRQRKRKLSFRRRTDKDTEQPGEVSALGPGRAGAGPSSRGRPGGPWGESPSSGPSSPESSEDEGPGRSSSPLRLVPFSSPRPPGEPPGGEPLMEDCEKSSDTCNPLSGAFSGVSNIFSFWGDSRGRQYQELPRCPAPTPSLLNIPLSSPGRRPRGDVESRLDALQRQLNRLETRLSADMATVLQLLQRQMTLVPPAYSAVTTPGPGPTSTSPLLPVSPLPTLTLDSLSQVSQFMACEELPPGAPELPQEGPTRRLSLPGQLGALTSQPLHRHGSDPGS
Outline: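 Blockade is seen as reduced FluxOR thallium-flux fluorescence in U2OS cells expressing hERG from a BacMam construct, in Opti-MEM with 2% FCS. Concentration-response data fitted to the Hill equation for AC50.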

[7] = qHTS assay for small molecule agonists of the antioxidant response element (ARE) signaling pathway (AID 651741; active = well fitted activation curve with a large enough effect in the signal ratio; the % refers to the signal ratio; note: potency is the fitted concentration of half-maximal effect)
Outline: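 ARE-bla HepG2 cells (beta-lactamase reporter under ARE control) were plated at 2,000 cells/well, preincubated 5 h at 37 C/5% CO2, then treated with DMSO-dissolved compounds for 16 h at 37 C; LiveBLAzer B/G FRET substrate added, fluorescence read after 2 h at room temperature.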

[8] = qHTS assay for small molecule activators of the p53 signaling pathway (AID 651743; active = well fitted activation curve with a large enough effect in the signal ratio, not every such curve was filed as active; the % refers to the signal ratio); details: HCT-116 p53RE-bla, beta-lactamase FRET ratio, 16 h; activation: stronger effect = higher value
Outline: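 p53RE-bla HCT-116 cells with a stably integrated beta-lactamase reporter under p53 response elements were plated, rested 5 hours at 37 C/5% CO2, then exposed to compounds in DMSO for 16 hours at 37 C. LiveBLAzer B/G FRET substrate was read after 2 hours at room temperature.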

[9] = qHTS assay for small molecule activators of the nuclear factor-kappa B (NF-kB) signaling pathway (AID 651749; active = well fitted activation curve with a large enough effect in the signal ratio; the % refers to the signal ratio); details: NF-kB-bla ME-180 cells, beta-lactamase FRET ratio, 16 h; stronger effect = higher value
Outline: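 ME-180 cells stably carrying a beta-lactamase reporter under an NF-kB response element were exposed to compound or DMSO vehicle for 16 hr at 37C, 5% CO2. Pathway activation was read by FRET, since reporter expression disrupts FRET.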

[10] = qHTS assay for small molecule disruptors of the mitochondrial membrane potential - 1 hr assay (AID 651754; calls by dose curve; note: nearly all actives have a fitted effect of over 35% in size; note: potency is the fitted concentration of half-maximal effect)
Outline: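 HepG2 cells, attached overnight at 37C, were exposed to compound or DMSO vehicle for 1 hr at 37C, 5% CO2, then stained with Mito-MPS dye for 30 min. Red aggregate versus green monomer fluorescence reports membrane potential.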

[11] = qHTS assay for small molecule antagonists of the retinoid-related orphan receptor gamma (ROR-gamma) signaling pathway - cell viability counter screen (AID 720652; active = well fitted curve in the direction sought with a large enough effect in the repeat runs; an effect the other way counts as inactive or inconclusive;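 note: compound exposure lasted 16 hr before ATP read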)
Outline: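 Counter screen in CHO cells carrying TET-inducible ROR-gamma and an ROR response element-luciferase reporter; cells plated 5 hr, compound pinned, doxycycline added, then 16 hr at 37 C. Viability read as intracellular ATP by CellTiter-Glo luminescence.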

[12] = Cell Viability - N2a (AID 540); details: N2a mouse neuroblastoma cell viability; activity change, negative = cytotoxicity: at 92.2 µM (top of the series); note: nearly all actives have a fitted effect of over 45% in size; note: potency is the fitted concentration of half-maximal effect
Outline: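 Mouse neuroblastoma N2a cells (1500/well) were preincubated 5 hr at 37 °C, then exposed to compounds for 40 hr at 37 °C in complete medium. Viability was read as intracellular ATP by CellTiter-Glo luminescence; AC50 from Hill fits.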

[13] = biological target: Cytochrome P450 3A4 (Homo sapiens) (UniProt P08684); test: qHTS Assay for Inhibitors and Substrates of Cytochrome P450 3A4 (AID 884); note: nearly all actives have a fitted effect of over 50% in size
Chain of Cytochrome P450 3A4 (Homo sapiens) (P08684 whole entry, looked up): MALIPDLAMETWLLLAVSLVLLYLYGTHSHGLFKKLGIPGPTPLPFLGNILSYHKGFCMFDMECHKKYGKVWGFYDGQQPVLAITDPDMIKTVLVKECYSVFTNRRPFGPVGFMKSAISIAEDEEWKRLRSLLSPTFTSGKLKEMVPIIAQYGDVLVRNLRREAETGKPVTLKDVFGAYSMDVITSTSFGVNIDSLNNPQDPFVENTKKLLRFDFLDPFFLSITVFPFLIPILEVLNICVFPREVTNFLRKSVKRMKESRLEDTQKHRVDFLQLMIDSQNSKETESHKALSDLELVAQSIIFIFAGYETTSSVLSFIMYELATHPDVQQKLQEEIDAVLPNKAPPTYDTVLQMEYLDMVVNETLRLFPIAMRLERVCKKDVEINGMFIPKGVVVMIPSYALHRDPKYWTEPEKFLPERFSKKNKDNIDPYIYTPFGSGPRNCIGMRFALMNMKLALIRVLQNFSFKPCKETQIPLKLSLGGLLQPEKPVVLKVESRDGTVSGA
Outline: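 20 nM human CYP3A4 with 25 uM Luciferin-PPXE (at KM) in 200 mM KPO4, preincubated 10 min with compound; NADPH regeneration started a 60 min RT reaction. Luciferin detected by luminescence, normalized to 57 uM ketoconazole as full inhibition.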

[14] = biological target: Glucocorticoid receptor (Homo sapiens) (UniProt P04150); test: qHTS assay for small molecule antagonists of glucocorticoid receptor signaling (AID 588533; active = well fitted inhibition curve with a large enough effect in the signal ratio, with a control signal flat, not every such curve was filed as active; the % refers to the signal ratio;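 note: cells stimulated with 2 nM dexamethasone as agonist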)
Outline: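 Antagonist-mode qHTS: compound titrations added to GRE-bla HeLa cells, then dexamethasone 2 nM final; 18 h, 37 C. CCF4 FRET fluorescence normalized to dexamethasone and DMSO; IC50 from Hill fit.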

[15] = biological target: Peroxisome proliferator-activated receptor delta (Homo sapiens) (UniProt Q03181); test: qHTS assay for small molecule agonists of peroxisome proliferator-activated receptor delta signaling (AID 588534; calls by dose curve)
Chain of Peroxisome proliferator-activated receptor delta (Homo sapiens) (Q03181 whole entry, looked up): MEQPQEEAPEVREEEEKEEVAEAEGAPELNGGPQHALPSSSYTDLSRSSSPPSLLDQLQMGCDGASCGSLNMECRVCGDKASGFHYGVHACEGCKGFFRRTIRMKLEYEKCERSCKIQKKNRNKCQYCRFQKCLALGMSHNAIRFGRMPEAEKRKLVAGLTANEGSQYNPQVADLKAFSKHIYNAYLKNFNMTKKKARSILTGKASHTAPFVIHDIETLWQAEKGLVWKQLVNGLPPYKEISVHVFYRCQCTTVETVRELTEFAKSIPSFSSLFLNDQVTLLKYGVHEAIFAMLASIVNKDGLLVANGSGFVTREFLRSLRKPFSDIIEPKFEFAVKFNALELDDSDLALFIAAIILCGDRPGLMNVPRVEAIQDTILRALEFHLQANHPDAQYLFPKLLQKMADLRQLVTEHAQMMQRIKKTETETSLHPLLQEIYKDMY
Outline: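 Cell-based beta-lactamase reporter assay run in agonist mode: cells seeded and incubated 5 hrs at 37 C, compounds added and incubated 18 hrs at 37 C. CCF4 dye fluorescence read after 2 hrs at RT; EC50 and efficacy from Hill fits.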

[16] = biological target: Peroxisome proliferator-activated receptor gamma (Homo sapiens) (UniProt P37231); test: qHTS assay for small molecule antagonists of peroxisome proliferator-activated receptor gamma signaling (AID 588537; active = well fitted inhibition curve with a large enough effect in the signal ratio, with a control signal flat, not every such curve was filed as active; the % refers to the signal ratio;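 note: reporter cells co-stimulated with 50 nM rosiglitazone agonist during compound treatment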)
Chain of Peroxisome proliferator-activated receptor gamma (Homo sapiens) (P37231 whole entry, looked up): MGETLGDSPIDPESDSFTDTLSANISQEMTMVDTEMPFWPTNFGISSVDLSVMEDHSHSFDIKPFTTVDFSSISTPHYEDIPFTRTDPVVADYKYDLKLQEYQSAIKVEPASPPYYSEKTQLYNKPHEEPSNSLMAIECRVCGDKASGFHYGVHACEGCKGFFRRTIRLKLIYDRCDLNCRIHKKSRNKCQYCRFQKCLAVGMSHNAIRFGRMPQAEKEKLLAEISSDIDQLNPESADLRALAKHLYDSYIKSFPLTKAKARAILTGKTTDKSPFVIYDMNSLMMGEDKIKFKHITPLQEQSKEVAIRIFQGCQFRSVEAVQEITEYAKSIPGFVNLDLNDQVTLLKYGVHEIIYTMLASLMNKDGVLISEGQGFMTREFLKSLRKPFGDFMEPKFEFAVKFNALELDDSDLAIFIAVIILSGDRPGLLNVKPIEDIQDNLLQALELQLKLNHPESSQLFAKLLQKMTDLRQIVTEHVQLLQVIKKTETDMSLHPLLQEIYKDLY
Outline: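 PPAR-gamma-UAS-bla HEK293 cells (3000/well, 1% charcoal/dextran-stripped FBS) were preincubated 6-6.5 h at 37 C, given titrated compounds, then stimulated with 50 nM rosiglitazone for 16 h. Beta-lactamase activity was read with CCF4 dye; IC50 came from Hill fits.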

[17] = qHTS assay for environmental chemicals that activate the Aryl hydrocarbon Receptor (AhR) signaling pathway (AID 651777); details: 1A2-DRE human hepatoma cells, luciferase, 24 h; activation: stronger effect = higher value; note: nearly all actives have a fitted effect of over 15% in size
Outline: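 Following a 24 hr incubation with test chemicals at 37 C and 5% CO2, 1A2-DRE human hepatoma cells received One-Glo reagent; after 30 min at room temperature, luciferase output reflected CYP1A2 induction via AhR.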

[18] = biological target: Nuclear receptor ROR-gamma (Homo sapiens) (UniProt P51449); test: qHTS assay for small molecule antagonists of the retinoid-related orphan receptor gamma (ROR-gamma) signaling pathway (AID 651802); note: nearly all actives have a fitted effect of over 60% in size
Chain of Nuclear receptor ROR-gamma (Homo sapiens) (P51449 whole entry, looked up): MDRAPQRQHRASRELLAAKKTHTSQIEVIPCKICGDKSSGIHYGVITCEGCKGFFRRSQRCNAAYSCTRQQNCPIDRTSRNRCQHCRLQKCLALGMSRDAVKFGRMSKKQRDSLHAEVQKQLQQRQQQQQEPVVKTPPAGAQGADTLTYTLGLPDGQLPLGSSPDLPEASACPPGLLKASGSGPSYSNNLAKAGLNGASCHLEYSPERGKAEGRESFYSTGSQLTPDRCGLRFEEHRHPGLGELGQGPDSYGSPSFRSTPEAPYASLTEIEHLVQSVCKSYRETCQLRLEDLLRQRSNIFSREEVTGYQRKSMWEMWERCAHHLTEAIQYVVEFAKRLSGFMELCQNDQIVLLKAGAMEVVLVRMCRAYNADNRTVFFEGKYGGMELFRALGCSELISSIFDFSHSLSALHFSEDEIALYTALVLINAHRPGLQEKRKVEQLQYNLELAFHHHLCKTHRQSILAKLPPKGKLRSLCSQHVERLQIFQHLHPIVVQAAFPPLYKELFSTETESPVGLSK
Outline: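 CHO cells carrying TET-inducible ROR-gamma and an ROR response element–luciferase reporter were exposed to compound, then induced with doxycycline. After 16hr at 37C, luminescence was read; lower signal indicates antagonism.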

[19] = qHTS assay for small molecule antagonists of peroxisome proliferator-activated receptor delta signaling (AID 588535; active = well fitted inhibition curve with a large enough effect in the signal ratio, with a control signal flat, not every such curve was filed as active; the % refers to the signal ratio;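 for max response: cells co-treated with a PPAR-delta agonist as stimulator during compound exposure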); details: HEK293T PPARd-UAS-bla, beta-lactamase FRET ratio, 18 h; 460 nm channel
Outline: (§1)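 GeneBLAzer PPAR-delta-UAS-bla HEK293T cells in medium with 2% charcoal/dextran FBS were preincubated 5 hrs at 37 C, then given compounds, incubated 18 hrs at 37 C, and read by CCF4 beta-lactamase fluorescence; IC50 from Hill fits.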

[20] = biological target: Peroxisome proliferator-activated receptor delta (Homo sapiens) (UniProt Q03181); test: as above
Outline: as §1

Row | Structure (SMILES) | outcome [1] | Potency [2] | Potency [3] | activation [4] | outcome [5] | Potency [6] | Potency [7] | activation [8] | activation [9] | Potency [10] | Potency [11] | Potency [12] | Potency [13] | outcome [14] | outcome [15] | Potency [16] | activation [17] | Potency [18] | max response [19] | outcome [20]
1 | [N-]=[N+]=[N-] | inactive | inactive | inactive | -7.88% (inactive) | inactive | inactive | inactive | -1.87% (inactive) | 0.007% (inactive) | inactive | inactive |  |  |  |  |  |  |  |  | 
2 | N#C/C(N)=C(/N)C#N | inactive | inactive | inactive | -0.556% (inactive) | inactive |  |  | 1.55% (inactive) | -1.05% (inactive) |  | inactive | inactive | inactive | inactive | inactive | inactive | 0.971% (inactive) | inactive |  | 
3 | CCN(CC)N=O |  |  |  |  | inactive |  | inactive | -1.39% (inactive) | 0.914% (inactive) | inactive | inactive |  |  |  | inactive | inactive | -0.0915% (inactive) | inactive |  | 
4 | O=NN1CCCCC1 | inactive |  |  | 0.249% (inactive) | inactive | inactive | inactive | -2.94% (inactive) | -0.849% (inactive) | inactive | inactive |  | inactive | inactive | inactive |  | 1.05% (inactive) | inactive | -27.9% | inactive
5 | CSSC | inactive |  |  |  | inactive | inactive | inactive | -1.71% (inactive) |  |  |  | inactive | inactive |  | inactive |  |  | inactive |  | 
6 | Nc1cccc(Cl)c1 | inactive | inactive | inactive |  | inactive | inactive | inactive |  | -1.07% (inactive) | inactive | inactive | inactive | inactive |  |  |  | -0.221% (inactive) | inactive | 30.4% | inactive
7 | O=C(O)C(Cl)Br (configuration not stated) | inactive |  |  | 5.56% (inactive) | inactive | inactive | 33.5 µM (active) | 0.485% (inactive) | 0.434% (inactive) | inactive |  |  | inactive |  |  |  | 0.968% (inactive) | inactive | 33.1% | inactive
8 | CC12CC1(C)C(=O)N(c1cc(Cl)cc(Cl)c1)C2=O (configuration not stated) |  |  |  | -1.15% (inactive) and -3.35% (inactive) | inactive | inactive |  | 3.14% (inactive) | -0.629% (inactive) and -1.26% (inactive) |  |  | inactive | inactive | inactive |  | inactive | -0.0704% (inactive) and 1.05% (inactive) | inactive | -1.5% and 19.3% | inactive
9 | ClCc1ccccc1 |  | inactive | inactive |  | inactive | inactive | inactive | -2.55% (inactive) | -0.661% (inactive) |  | inactive | inactive |  |  | inactive |  |  | inactive | -22.1% | inactive
10 | O=Cc1ccc2c(c1)OCO2 | inactive |  |  | 1.67% (inactive) | inactive | inactive | inactive |  | -0.011% (inactive) | inactive |  |  | inactive | inactive | inactive |  | -0.902% (inactive) |  | -1.49% | inactive
11 | CC1CC(=O)O1 (configuration not stated) | inactive |  |  | 4.16% (inactive) | inactive | inactive | inactive |  |  | inactive | inactive |  | inactive | inactive | inactive | inactive | 0.52% (inactive) | inactive | 2.28% | 
12 | c1ccc(Nc2ccc(Nc3ccccc3)cc2)cc1 | inactive |  |  |  |  |  |  |  |  | 42.2 µM (active) |  | 15.8 µM (active) |  |  | inactive |  |  | inactive | 91.4% | inactive
13 | CC(C)CC(C)N (configuration not stated) | inactive | inactive | inactive |  |  | inactive |  | -1.88% (inactive) |  | inactive | inactive |  | inactive | inactive |  | inactive | 0.111% (inactive) | inactive | -20.2% | 
14 | Oc1ccc(Cl)c(Cl)c1Cl | inactive |  |  | 6.93% (inactive) | inactive | inactive | 42.2 µM (active) | -0.769% (inactive) | -0.348% (inactive) | 42.2 µM (active) | inactive |  |  | inactive | inactive | inactive | 3.11% (inactive) |  |  | 
15 | CC(C)C#N | inactive |  |  | 1.53% (inactive) |  | inactive |  |  | -0.872% (inactive) | inactive | inactive | inactive | inactive | inactive | inactive | inactive | 0.256% (inactive) | inactive | -11.5% | inactive
16 | Clc1ccccc1 |  | inactive | inactive | -4.89% (inactive) | inactive | inactive |  |  |  | inactive | inactive | inactive |  | inactive | inactive | inactive |  | inactive | -34.6% | 
17 | C=CCCl | inactive | inactive | inactive | 2.78% (inactive) | inactive | inactive |  | -1.58% (inactive) | -0.803% (inactive) | inactive | inactive | inactive | inactive | inactive |  | inactive | 1.05% (inactive) |  |  | 
18 | CCC[N+](=O)[O-] | inactive |  |  |  | inactive |  |  | -0.809% (inactive) | -0.704% (inactive) | inactive | inactive | inactive | inactive |  | inactive | inactive | 1.28% (inactive) | inactive | -21.5% | inactive
